# Reference: PMC7862700, “An all-to-all approach to the identification of sequence-specific readers for epigenetic DNA modifications on cytosine”
# How the values were obtained:
# Assay in all cases: DAPPL (digital affinity profiling via proximity ligation, sequencing); 10 mM Tris-HCl pH 7.5, 50 mM NaCl, 1 mM DTT, 4% glycerol, room temperature, 30 min; GST-TFs on glutathione beads, 16-mer random dsDNA library, 0.1% formaldehyde crosslink after washing; high values mean tight binding
# FLI1 = biological target: T1, FLI1 (Homo sapiens, UniProt Q01543 1-452); details: protein: recombinant; tags: N-terminal GST; dsDNA, one strand shown
# T1 sequence: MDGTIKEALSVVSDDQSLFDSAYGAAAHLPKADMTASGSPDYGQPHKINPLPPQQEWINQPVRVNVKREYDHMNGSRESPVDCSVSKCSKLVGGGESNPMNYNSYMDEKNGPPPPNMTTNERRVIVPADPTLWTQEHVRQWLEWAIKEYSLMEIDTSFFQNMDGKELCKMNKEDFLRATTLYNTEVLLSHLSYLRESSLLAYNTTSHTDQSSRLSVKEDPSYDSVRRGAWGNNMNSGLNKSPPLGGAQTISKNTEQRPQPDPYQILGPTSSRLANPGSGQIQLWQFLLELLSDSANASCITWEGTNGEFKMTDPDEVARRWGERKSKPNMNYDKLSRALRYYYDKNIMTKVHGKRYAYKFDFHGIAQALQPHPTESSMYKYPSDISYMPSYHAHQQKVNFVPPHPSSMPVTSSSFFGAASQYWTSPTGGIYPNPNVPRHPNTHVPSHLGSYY
# Method in brief: (§1)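 Binding signal is each hexamer's read frequency for a factor divided by its frequency in the tag-only sample. The factors were GST-fused human transcription factors from yeast, captured on glutathione beads, DNA-barcoded and pooled with that sample. Pools were incubated with 200 nmole of a random double-stranded 16-mer DNA library in Tris/NaCl/DTT/glycerol buffer at room temperature for 30 min, then washed, crosslinked with 0.1% formaldehyde, proximity-ligated with BsaI/T4 ligase (1 h, 37 °C), PCR-amplified and sequenced on an Illumina NextSeq500.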
# ELK1 = biological target: T2, ELK1 (Homo sapiens, UniProt P19419 1-428); details: protein: recombinant; tags: N-terminal GST; dsDNA, one strand shown
# T2 sequence: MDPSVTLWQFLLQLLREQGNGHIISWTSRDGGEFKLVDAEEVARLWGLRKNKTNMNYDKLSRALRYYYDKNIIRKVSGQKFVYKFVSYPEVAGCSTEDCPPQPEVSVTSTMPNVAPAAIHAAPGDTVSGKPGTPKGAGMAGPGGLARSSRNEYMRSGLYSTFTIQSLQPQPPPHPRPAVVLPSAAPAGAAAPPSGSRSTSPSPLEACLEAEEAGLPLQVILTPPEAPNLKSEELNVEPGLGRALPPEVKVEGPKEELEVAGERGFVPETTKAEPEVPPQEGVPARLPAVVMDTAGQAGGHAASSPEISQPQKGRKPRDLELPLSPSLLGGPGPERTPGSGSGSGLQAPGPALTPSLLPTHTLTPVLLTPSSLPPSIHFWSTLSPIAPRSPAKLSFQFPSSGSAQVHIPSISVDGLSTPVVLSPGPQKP
# Method in brief: as §1
# GABPA = biological target: T3, GABPA (Homo sapiens, UniProt Q06546 1-454); details: protein: recombinant; tags: N-terminal GST; dsDNA, one strand shown
# T3 sequence: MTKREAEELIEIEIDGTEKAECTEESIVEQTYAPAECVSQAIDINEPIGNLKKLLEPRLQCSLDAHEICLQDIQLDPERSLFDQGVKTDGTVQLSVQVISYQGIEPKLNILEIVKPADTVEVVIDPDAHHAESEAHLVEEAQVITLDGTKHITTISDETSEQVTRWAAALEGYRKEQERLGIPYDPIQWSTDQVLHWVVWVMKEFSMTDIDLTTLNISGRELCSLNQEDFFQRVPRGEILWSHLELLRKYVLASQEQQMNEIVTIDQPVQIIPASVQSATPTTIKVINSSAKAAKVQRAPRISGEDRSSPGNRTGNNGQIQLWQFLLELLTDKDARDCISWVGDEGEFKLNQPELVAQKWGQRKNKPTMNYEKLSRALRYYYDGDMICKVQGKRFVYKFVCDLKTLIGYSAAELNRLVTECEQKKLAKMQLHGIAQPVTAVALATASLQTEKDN
# Method in brief: as §1
# ERG = biological target: T4, ERG (Homo sapiens, UniProt P11308 1-479); details: protein: recombinant; tags: N-terminal GST; dsDNA, one strand shown
# T4 sequence: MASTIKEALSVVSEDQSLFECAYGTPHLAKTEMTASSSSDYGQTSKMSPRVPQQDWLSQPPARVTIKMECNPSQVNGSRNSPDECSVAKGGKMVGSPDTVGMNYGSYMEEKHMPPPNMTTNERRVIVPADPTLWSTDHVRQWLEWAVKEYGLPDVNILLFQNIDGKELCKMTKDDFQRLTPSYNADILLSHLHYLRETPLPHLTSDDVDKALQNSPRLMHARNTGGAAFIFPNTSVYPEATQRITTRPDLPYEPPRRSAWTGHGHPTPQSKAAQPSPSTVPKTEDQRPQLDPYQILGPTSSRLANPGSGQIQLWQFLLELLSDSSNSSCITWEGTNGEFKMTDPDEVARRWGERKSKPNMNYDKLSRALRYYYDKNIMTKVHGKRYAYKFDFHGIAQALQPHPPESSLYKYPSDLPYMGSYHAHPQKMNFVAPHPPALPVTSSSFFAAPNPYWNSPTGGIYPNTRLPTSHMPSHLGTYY
# Method in brief: as §1
# ELF1 = ELF1 (Homo sapiens, UniProt P32519 1-619); details: protein: recombinant; tags: N-terminal GST; dsDNA, one strand shown
# ELF1, sequence (P32519 whole entry): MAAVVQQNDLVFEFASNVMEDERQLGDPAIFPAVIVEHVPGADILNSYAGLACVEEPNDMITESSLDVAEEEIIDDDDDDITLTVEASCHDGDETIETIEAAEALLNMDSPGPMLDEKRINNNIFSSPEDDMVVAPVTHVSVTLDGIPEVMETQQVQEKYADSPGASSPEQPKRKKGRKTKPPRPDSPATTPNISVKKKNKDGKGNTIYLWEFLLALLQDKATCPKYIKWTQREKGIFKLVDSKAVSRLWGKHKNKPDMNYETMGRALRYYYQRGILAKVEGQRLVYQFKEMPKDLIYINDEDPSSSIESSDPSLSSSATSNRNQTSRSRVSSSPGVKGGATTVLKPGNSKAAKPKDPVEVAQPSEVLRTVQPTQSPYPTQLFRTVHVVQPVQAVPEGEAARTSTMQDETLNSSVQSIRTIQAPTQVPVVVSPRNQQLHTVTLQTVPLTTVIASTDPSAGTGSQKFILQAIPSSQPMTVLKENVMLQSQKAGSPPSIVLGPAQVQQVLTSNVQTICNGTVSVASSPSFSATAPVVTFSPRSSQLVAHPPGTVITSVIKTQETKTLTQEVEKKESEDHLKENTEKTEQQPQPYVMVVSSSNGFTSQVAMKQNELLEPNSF
# Method in brief: as §1
# EHF = biological target: T5, EHF (Homo sapiens, UniProt Q9NZC4 1-300); details: protein: recombinant; tags: N-terminal GST; dsDNA, one strand shown
# T5 sequence: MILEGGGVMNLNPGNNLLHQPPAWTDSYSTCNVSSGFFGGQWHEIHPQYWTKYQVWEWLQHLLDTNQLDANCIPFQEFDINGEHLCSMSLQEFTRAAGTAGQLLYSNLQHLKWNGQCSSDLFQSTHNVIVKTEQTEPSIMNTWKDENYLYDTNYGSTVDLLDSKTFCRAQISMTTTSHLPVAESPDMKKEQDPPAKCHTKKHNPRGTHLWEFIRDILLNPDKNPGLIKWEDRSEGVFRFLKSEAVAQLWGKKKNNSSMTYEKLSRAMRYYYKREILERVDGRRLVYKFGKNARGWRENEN
# Method in brief: as §1
# SPI1 = SPI1 (Homo sapiens, UniProt P17947 1-270); details: protein: recombinant; tags: N-terminal GST; dsDNA, one strand shown
# Method in brief: as §1
# SPIB = SPIB (Homo sapiens, UniProt Q01892 1-262); details: protein: recombinant; tags: N-terminal GST; dsDNA, one strand shown
# SPIB, sequence (Q01892 whole entry): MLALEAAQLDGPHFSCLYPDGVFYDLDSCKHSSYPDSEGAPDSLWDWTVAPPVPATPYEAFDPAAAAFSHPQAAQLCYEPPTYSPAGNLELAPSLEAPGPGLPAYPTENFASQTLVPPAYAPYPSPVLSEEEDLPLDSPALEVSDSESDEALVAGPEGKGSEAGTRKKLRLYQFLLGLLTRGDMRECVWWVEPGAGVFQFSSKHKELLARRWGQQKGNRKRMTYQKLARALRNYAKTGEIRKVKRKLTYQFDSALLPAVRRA
# Method in brief: as §1
# ELK3 = biological target: T6, ELK3 (Homo sapiens, UniProt P41970 1-407); details: protein: recombinant; tags: N-terminal GST; dsDNA, one strand shown
# T6 sequence: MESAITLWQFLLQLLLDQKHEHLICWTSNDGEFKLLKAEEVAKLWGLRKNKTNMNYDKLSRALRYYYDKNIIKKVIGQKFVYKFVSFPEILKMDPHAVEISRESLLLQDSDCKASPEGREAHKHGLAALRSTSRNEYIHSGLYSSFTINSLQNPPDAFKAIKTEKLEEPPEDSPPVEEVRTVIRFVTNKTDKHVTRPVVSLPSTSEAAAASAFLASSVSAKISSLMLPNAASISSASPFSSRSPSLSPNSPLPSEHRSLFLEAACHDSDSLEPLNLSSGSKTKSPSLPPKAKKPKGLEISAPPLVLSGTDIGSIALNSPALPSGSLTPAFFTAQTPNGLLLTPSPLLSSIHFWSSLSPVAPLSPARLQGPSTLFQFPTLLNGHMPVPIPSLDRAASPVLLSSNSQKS
# Method in brief: as §1
# FEV = biological target: T7, FEV (Homo sapiens, UniProt Q99581 1-238); details: protein: recombinant; tags: N-terminal GST; dsDNA, one strand shown
# T7 sequence: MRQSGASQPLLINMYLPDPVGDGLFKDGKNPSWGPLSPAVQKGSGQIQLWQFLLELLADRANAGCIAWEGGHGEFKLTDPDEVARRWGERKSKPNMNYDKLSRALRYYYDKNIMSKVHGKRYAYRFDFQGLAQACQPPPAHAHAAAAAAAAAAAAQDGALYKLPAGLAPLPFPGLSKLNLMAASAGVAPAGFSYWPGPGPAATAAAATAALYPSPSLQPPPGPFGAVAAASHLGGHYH
# Method in brief: as §1
# ETV5 = ETV5 (Homo sapiens, UniProt P41161 1-510); details: protein: recombinant; tags: N-terminal GST; dsDNA, one strand shown
# ETV5, sequence (P41161 whole entry): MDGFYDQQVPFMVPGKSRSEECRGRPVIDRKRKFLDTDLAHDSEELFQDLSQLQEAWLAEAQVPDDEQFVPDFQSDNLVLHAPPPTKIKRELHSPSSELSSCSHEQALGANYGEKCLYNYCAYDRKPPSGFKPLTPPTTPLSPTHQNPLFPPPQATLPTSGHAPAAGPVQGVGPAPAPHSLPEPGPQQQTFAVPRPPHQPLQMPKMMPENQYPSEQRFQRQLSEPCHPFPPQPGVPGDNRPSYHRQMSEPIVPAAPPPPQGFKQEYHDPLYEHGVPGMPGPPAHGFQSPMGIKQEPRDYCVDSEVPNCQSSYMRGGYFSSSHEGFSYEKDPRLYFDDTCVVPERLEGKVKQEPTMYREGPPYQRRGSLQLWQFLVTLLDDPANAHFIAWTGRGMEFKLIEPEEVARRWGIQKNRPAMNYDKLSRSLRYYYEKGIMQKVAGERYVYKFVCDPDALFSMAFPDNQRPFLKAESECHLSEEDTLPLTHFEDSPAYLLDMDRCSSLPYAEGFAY
# Method in brief: as §1
# HSF1 = HSF1 (Homo sapiens, UniProt Q00613 1-529); details: protein: recombinant; tags: N-terminal GST; chain copies: 3; dsDNA, one strand shown
# HSF1, sequence (Q00613 whole entry): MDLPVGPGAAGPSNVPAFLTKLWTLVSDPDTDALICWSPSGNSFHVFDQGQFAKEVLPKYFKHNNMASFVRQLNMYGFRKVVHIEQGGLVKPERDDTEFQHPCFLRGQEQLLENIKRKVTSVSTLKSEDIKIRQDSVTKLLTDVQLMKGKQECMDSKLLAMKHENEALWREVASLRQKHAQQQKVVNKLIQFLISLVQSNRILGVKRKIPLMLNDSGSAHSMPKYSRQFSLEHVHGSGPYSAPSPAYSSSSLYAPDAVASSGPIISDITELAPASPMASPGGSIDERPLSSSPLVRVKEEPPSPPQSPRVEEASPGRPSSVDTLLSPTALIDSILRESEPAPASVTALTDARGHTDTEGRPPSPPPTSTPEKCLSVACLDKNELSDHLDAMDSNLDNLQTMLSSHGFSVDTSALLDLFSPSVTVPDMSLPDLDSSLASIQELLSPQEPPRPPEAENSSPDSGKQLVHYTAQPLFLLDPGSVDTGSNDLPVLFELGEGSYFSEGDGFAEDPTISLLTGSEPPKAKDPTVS
# Method in brief: as §1
# SPIC = biological target: T8, SPIC (Homo sapiens, UniProt Q8N5J4 1-248); details: protein: recombinant; tags: N-terminal GST; dsDNA, one strand shown
# T8 sequence: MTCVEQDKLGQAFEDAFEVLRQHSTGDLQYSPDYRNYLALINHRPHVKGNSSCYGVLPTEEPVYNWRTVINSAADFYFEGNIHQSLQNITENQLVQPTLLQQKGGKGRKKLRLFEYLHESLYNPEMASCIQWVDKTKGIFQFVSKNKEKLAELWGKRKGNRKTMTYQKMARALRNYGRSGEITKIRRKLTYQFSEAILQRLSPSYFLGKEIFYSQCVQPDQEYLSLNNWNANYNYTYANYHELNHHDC
# Method in brief: as §1
# ELF4 = ELF4 (Homo sapiens, UniProt Q99607 1-663); details: protein: recombinant; tags: N-terminal GST; dsDNA, one strand shown
# ELF4, sequence (Q99607 whole entry): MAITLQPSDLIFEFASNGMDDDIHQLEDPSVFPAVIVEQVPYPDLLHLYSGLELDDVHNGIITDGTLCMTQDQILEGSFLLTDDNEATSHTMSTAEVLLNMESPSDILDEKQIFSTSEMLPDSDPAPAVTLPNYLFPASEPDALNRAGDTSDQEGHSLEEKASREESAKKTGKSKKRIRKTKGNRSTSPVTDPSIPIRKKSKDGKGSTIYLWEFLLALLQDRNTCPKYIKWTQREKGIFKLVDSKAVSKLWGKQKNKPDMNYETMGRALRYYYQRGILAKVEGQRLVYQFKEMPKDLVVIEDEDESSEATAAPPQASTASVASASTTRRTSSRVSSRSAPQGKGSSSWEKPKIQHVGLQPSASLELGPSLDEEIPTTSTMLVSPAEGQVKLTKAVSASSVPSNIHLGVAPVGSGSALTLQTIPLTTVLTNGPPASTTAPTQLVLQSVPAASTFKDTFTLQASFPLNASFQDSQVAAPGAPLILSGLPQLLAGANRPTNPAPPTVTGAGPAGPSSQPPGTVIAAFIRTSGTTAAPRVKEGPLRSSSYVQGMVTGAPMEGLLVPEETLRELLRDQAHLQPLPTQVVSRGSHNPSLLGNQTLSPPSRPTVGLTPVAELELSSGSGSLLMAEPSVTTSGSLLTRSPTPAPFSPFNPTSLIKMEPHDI
# Method in brief: as §1
# ELK4 = biological target: T9, ELK4 (Homo sapiens, UniProt P28324-2 1-405); details: protein: recombinant; tags: N-terminal GST; dsDNA, one strand shown
# T9 sequence: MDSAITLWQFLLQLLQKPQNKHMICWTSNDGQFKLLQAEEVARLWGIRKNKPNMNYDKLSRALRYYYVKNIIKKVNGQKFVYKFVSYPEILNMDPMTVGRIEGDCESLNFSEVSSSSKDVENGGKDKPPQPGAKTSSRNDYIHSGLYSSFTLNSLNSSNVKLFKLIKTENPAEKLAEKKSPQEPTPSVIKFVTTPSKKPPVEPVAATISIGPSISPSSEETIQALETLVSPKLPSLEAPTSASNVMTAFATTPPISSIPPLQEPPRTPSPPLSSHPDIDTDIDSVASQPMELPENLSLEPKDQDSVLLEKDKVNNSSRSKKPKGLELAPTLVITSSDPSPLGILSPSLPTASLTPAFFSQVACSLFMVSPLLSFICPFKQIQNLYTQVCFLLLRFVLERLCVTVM
# Method in brief: as §1
# ETV2 = biological target: T10, ETV2 (Homo sapiens, UniProt O00321 1-342); details: protein: recombinant; tags: N-terminal GST; dsDNA, one strand shown
# T10 sequence: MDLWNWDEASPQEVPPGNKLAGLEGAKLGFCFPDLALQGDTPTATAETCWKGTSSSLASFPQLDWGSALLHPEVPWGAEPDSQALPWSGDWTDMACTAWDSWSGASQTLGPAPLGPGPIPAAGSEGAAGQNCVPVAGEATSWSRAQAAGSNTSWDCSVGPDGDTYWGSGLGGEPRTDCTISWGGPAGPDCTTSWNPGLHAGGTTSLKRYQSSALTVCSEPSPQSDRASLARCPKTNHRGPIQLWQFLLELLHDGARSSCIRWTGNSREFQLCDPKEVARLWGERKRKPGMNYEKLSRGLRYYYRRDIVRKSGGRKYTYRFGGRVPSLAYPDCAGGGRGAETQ
# Method in brief: as §1
# ELF3 = biological target: T11, ELF3 (Homo sapiens, UniProt P78545 1-371); details: protein: recombinant; tags: N-terminal GST; dsDNA, one strand shown
# T11 sequence: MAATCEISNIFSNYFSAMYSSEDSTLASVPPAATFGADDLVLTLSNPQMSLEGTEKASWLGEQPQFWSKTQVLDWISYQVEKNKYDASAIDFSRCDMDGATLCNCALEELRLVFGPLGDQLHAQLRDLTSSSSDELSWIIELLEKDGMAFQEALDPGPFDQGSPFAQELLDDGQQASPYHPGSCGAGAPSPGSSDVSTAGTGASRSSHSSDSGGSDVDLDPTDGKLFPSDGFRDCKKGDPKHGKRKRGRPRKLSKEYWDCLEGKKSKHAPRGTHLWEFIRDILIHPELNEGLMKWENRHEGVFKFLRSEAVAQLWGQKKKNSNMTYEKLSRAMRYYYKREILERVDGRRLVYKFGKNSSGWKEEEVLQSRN
# Method in brief: as §1
# CRX = CRX (Homo sapiens, UniProt O43186 1-299); details: protein: recombinant; tags: N-terminal GST; dsDNA, one strand shown
# CRX, sequence (O43186 whole entry): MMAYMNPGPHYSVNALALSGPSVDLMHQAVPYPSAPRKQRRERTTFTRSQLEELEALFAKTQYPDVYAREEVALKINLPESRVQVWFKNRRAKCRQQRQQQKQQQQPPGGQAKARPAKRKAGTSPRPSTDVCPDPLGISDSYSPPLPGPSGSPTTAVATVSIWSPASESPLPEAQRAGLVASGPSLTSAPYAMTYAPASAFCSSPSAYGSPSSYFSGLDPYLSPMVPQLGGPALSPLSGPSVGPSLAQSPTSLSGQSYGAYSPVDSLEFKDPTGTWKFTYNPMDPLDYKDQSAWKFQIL
# Method in brief: as §1
# ETV1 = ETV1 (Homo sapiens, UniProt P50549 1-477); details: protein: recombinant; tags: N-terminal GST; dsDNA, one strand shown
# ETV1, sequence (P50549 whole entry): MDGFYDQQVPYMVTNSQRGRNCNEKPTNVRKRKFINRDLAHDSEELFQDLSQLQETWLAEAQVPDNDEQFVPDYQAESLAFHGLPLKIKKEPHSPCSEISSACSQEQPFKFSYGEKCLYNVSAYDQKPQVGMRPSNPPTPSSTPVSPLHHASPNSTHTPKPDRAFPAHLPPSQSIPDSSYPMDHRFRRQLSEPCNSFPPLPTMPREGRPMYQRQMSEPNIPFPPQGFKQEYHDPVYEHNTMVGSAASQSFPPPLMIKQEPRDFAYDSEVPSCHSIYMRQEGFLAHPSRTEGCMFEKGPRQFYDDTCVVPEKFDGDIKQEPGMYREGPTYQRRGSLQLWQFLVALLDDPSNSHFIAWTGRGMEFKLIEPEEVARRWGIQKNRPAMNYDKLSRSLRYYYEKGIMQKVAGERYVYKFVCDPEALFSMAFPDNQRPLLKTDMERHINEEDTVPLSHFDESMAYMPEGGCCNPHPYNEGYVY
# Method in brief: as §1
sequence,measurement,setting,value
CCGCTA,binding signal,FLI1,"1.45 fold enrichment (6-mer frequency, TF over GST control)"
same,binding signal,ELK1,"1.37 fold enrichment (6-mer frequency, TF over GST control)"
same,binding signal,GABPA,"1.2 fold enrichment (6-mer frequency, TF over GST control)"
same,binding signal,ERG,"1.37 fold enrichment (6-mer frequency, TF over GST control)"
same,binding signal,ELF1,"1.27 fold enrichment (6-mer frequency, TF over GST control)"
same,binding signal,EHF,"1.41 fold enrichment (6-mer frequency, TF over GST control)"
same,binding signal,SPI1,"1.51 fold enrichment (6-mer frequency, TF over GST control)"
same,binding signal,SPIB,"1.46 fold enrichment (6-mer frequency, TF over GST control)"
same,binding signal,ELK3,"1.37 fold enrichment (6-mer frequency, TF over GST control)"
same,binding signal,FEV,"1.33 fold enrichment (6-mer frequency, TF over GST control)"
same,binding signal,ETV5,"1.23 fold enrichment (6-mer frequency, TF over GST control)"
same,binding signal,HSF1,"1.17 fold enrichment (6-mer frequency, TF over GST control)"
same,binding signal,SPIC,"1.44 fold enrichment (6-mer frequency, TF over GST control)"
same,binding signal,ELF4,"1.33 fold enrichment (6-mer frequency, TF over GST control)"
same,binding signal,ELK4,"1.3 fold enrichment (6-mer frequency, TF over GST control)"
same,binding signal,ETV2,"1.37 fold enrichment (6-mer frequency, TF over GST control)"
same,binding signal,ELF3,"1.38 fold enrichment (6-mer frequency, TF over GST control)"
same,binding signal,CRX,"1.28 fold enrichment (6-mer frequency, TF over GST control)"
same,binding signal,ETV1,"1.36 fold enrichment (6-mer frequency, TF over GST control)"
